9 compounds from PubChem BioAssay (NCATS) can be followed below.

Records with an inconclusive call do not appear. Calls of active or inactive are those of the source. Unless noted, the rule behind the calls is not given here.

A short description of assay [1]: qHTS profiling of the MIPE4 collection as inhibitors of Plasmodium falciparum (3D7) proliferation (AID 743344).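 Note: scaled between DMSO vehicle wells and 0.29 µM artemisinin as full inhibition.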 To be noted: P. falciparum 3D7 in erythrocytes, SYBR Green DNA fluorescence, 72 h; at 28.5 µM unless noted. In a few lines: (§1)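 Parasite DNA was quantified by SYBR Green I fluorescence (ex 485, em 535 nm) after overnight lysis in saponin/Triton buffer at room temperature. Cultures at 0.3% parasitemia and 2.5% hematocrit were first exposed to compound for 72 h at 37 C; signals were normalised to artemisinin (0.29 uM) and vehicle wells.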

The nature of assay [2]: qHTS profiling of the MIPE4 collection as inhibitors of Plasmodium falciparum (DD2) proliferation (AID 743345). To be noted: P. falciparum Dd2 in erythrocytes, SYBR Green DNA, 72 h; at 28.5 µM unless noted. In a few lines:
as §1

Assay [3] is described as follows: qHTS profiling of the MIPE4 collection as inhibitors of Plasmodium falciparum (DD2) proliferation (Rep 2) (AID 743346). The note with it: P. falciparum Dd2 in erythrocytes, SYBR Green DNA, 72 h; at 28.5 µM unless noted. In a few lines: as §1
The nature of assay [4]: qHTS profiling of the MIPE4 collection as inhibitors of Plasmodium falciparum (HB3) proliferation (AID 743347).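 Note: plate controls were DMSO vehicle wells for no effect and artemisinin wells for full effect.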 To be noted: P. falciparum HB3 in erythrocytes, SYBR Green DNA, 72 h; at 28.5 µM unless noted. In a few lines: as §1
A short description of assay [5]: High-throughput drug toxicity screening in the BPDCN cell line Gen2.2 (AID 1224824).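 Note: cells exposed to compounds for 48 h before reading.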 The note with it: Gen2.2 BPDCN cells; at 45.8 µM (top of the series) unless noted. In a few lines:
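Seed 500 exponentially growing Gen2.2 cells/well; add compounds by pin tool; incubate 48 h, 37 °C, 5% CO2; add CellTiter-Glo, 15 min RT; read luminescence. % activity vs DMSO (100%) and bortezomib (0%).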

Assay [6] is described as follows: High-throughput drug toxicity screening in the BPDCN cell line Cal-1 (AID 1224825). To be noted: Cal-1 BPDCN cell viability, qHTS; at 45.8 µM (top of the series) unless noted. In a few lines:
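Percent activity derived from CellTiter-Glo luminescence, scaling DMSO to 100% and 9.2 uM final bortezomib to 0%. BPDCN Cal-1 cells (500/well, RPMI plus 10% FBS) incubated with compounds 48 hours at 37C before reading.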

The nature of assay [7]: qHTS assay for measurement of the activity of small molecule inhibitors on Zika virus induced Caspase-3 activity in human iPSC derived neural progenitor cells (hNPCs) (AID 1224857; active = well fitted inhibition curve with a large enough effect; note: % of control where 0% means no effect; nearly all actives have a fitted effect of over 65% in size). In a few lines:
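Cells were plated at 350 per well and grown 16 to 20 hours. Compound pretreatment lasted one hour, after which ZIKV (2 FFU/cell) was added for 6 hours. Percent inhibition was normalized between uninfected and infected controls.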

Assay [8] is described as follows: qHTS Screen of the MIPE 4.0 Collection Against Ewings Sarcoma (RDES) (AID 1259252; active = well fitted inhibition curve with a large enough effect; note: nearly all actives have a fitted effect of over 35% in size; note: potency is the fitted concentration of half-maximal effect). In a few lines:
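Cells plated in serum-containing RPMI (5% FBS) and treated with compound dilutions for 48 h. Readout luminescent viability; normalization relied on vehicle (no inhibition) and media-only columns (full inhibition).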

A short description of assay [9]: qHTS assay for measurement of the activity of small molecule inhibitors on Zika virus induced Caspase-3 activity in human astrocytoma cells (AID 1224859; active = well fitted inhibition curve with a large enough effect;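 note: plate controls were ZIKV-infected untreated cells for no effect and uninfected cells for full effect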). In a few lines:
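Percent inhibition of virus-induced caspase-3/7 signal is calculated against uninfected and ZIKV-infected control cells. Cells are SNB-19, infected at 2 FFU/cell for 6 h after 1 h compound exposure.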

Turning to `c1ccc(-c2oc3ncnc(NC[C@@H]4CCCO4)c3c2-c2ccccc2)cc1`, the parasite growth, % of DMSO control in assay [1] is 36.2%. Further, the parasite growth remaining, % of DMSO control (lower = more inhibition) in [2] came out at 72.4%. For the same compound, the parasite growth, % of control (lower = inhibition) in assay [3] is 41.6%. Further, in assay [4], the growth, % of control came out at 19.8%. The cell viability, % of control (lower = more cytotoxic) in [5] was 343%. For the same compound, the viability (% of control) in assay [6] was found to be 42.1%. For the same compound, the Potency result in [7] is “inactive”.

In the case of `Cc1ccc(S(=O)(=O)OCC(=O)Nc2ccc(C(=O)O)c(O)c2)cc1`, in assay [1], the parasite growth, % of DMSO control is 61.2%. In assay [2], this compound showed a parasite growth remaining, % of DMSO control (lower = more inhibition) of 85.7%. Further, the parasite growth, % of control (lower = inhibition) in assay [3] amounted to 124%. Moreover, in assay [4], the growth, % of control is 75.5%. The cell viability, % of control (lower = more cytotoxic) in assay [5] was found to be 96.8%. This compound also yielded a viability (% of control) in assay [6] of 25.4%. Further, the Potency result in assay [7] is “inactive”. Also, the Potency in [8] was 11.8 µM (active).

`O=C(CO)N1CCC(c2[nH]nc(-c3ccc(Cl)cc3)c2-c2ccncn2)CC1` had a parasite growth remaining, % of DMSO control (lower = more inhibition) in assay [2] of 82.9%. Moreover, the parasite growth, % of control (lower = inhibition) in assay [3] came out at 53.8%. The compound also showed a growth, % of control in assay [4] of 30.6%. Also, the cell viability, % of control (lower = more cytotoxic) in [5] came to 421%. The viability (% of control) in [6] stood at 97.4%. The Potency result in assay [7] and in assay [8] was “inactive” throughout.

For the compound `Cc1cn([C@@H]2C[C@@H](O)[C@H](CO)O2)c(=O)[nH]c1=O`, the cell viability, % of control (lower = more cytotoxic) in assay [5] stood at 159%. Besides, in [6], the viability (% of control) was found to be 69.5%. Besides, the Potency result in assay [9] is “inactive”.

With `COc1cc(C=CC(=O)O)ccc1O`, the parasite growth, % of DMSO control in [1] amounted to 88.4%. This compound also yielded a parasite growth remaining, % of DMSO control (lower = more inhibition) in assay [2] of 95%. For the same compound, the parasite growth, % of control (lower = inhibition) in [3] worked out at 98.9%. The same compound came in with a growth, % of control in assay [4] of 82.4%. Further, in assay [5], the cell viability, % of control (lower = more cytotoxic) came to 105%. Also, in assay [6], the viability (% of control) is 96.5%. Also, the Potency result in assay [7] was “inactive”.

As for `CCn1c(-c2nonc2N)nc2cncc(CNC3CCNCC3)c21`, in assay [1], the parasite growth, % of DMSO control came to 45.1%. In addition, the parasite growth remaining, % of DMSO control (lower = more inhibition) in [2] was determined as 89.6%. Further, the parasite growth, % of control (lower = inhibition) in assay [3] came to 43.8%. For the same compound, in assay [4], the growth, % of control came out at 7.55%. Also, the cell viability, % of control (lower = more cytotoxic) in [5] was determined as 7.5%. This compound gave a viability (% of control) in assay [6] of 56.5%. In addition, the Potency result in assay [7] is “inactive”. Besides, the Potency in assay [8] was 11.8 µM (active).

`O=C(O)C1=CO[C@@H](O[C@@H]2O[C@H](CO)[C@H](O)[C@H](O)[C@H]2O)[C@@H]2C(CO)=CC[C@H]12`: in assay [1], the parasite growth, % of DMSO control came to 99.8%. The parasite growth remaining, % of DMSO control (lower = more inhibition) in [2] turned out to be 96.1%. In addition, in assay [3], the parasite growth, % of control (lower = inhibition) amounted to 83.9%. The growth, % of control in [4] was determined as 103%. Moreover, in assay [5], the cell viability, % of control (lower = more cytotoxic) stood at 78.1%. In addition, the viability (% of control) in assay [6] turned out to be 23.1%. Moreover, in assay [7], the Potency result was “inactive”.

For the compound `Cc1nc2c([nH]1)CCN(C(=O)c1ccc(NC(=O)c3ccccc3-c3ccccc3)cc1)c1ccccc1-2`, in assay [3], the parasite growth, % of control (lower = inhibition) was 13.3%. Also, the growth, % of control in assay [4] amounted to 9.61%. The cell viability, % of control (lower = more cytotoxic) in assay [5] was found to be 48.7%. In [6], this compound yielded a viability (% of control) of 55.1%. Moreover, the Potency result in assay [7] and in assay [8] was “inactive” each time.

Compound `COc1ccc2c(c1)CC[C@H]1[C@@H]2CC[C@]2(C)[C@@H](NCCCCCCN3C(=O)C=CC3=O)CC[C@H]12` had a parasite growth remaining, % of DMSO control (lower = more inhibition) in [2] of 95.3%. For the same compound, the cell viability, % of control (lower = more cytotoxic) in assay [5] stood at 154%. Also, the viability (% of control) in [6] is 43%. The Potency result in [7] was “inactive”.
